{"source": "ChEMBL document CHEMBL4513216", "about": "“Probing the Open Global Health Chemical Diversity Library for Multistage-Active Starting Points for Next-Generation Antimalarials” (ACS Infect Dis, 2020)", "note": "The whole screen tested about 69,000 compounds, of which about 8,600 (12%) showed an effect of 50% or more. Many of the other results were omitted from the sample, so strong results are more common in it than they were."}
{"system": "Plasmodium berghei", "test": "Screen against P. berghei liver stage (PbLuc), transformed with Luciferase, at 10uM", "assay_type": "functional, HepG2", "conditions": "tested at 10 uM", "units": {"INHIBITION": "%"}}
{"smiles": "COc1cc(F)c(NC(=O)N(C)Cc2cc(C)on2)cc1F", "INHIBITION": 52.6}
{"smiles": "COCCN1CCC(NCc2cccc(C)c2)C1", "note": "(stereo unspecified)", "INHIBITION": 15.6}
{"smiles": "COC(C)(C)C(=O)N1CCC(c2cc(CN(C)C)n(C)n2)CC1", "INHIBITION": -42.1}
{"smiles": "CS(=O)(=O)Nc1cnn(Cc2cccc(Cl)c2)c1", "INHIBITION": 29.1}
{"smiles": "CCCc1nc(C(=O)NC(COC)c2ccnn2C)cs1", "note": "(stereo unspecified)", "INHIBITION": 16.3}
{"smiles": "Cc1nc(C)c(Cc2nc(C3CC3)n[nH]2)c(=O)[nH]1", "INHIBITION": 29}
{"smiles": "Cc1ccc(-c2noc(CN3CCC(c4ccn[nH]4)CC3)n2)cc1", "INHIBITION": 12.8}
{"smiles": "NC(=O)CN1CCCN(C(=O)Cc2ccc(F)c(Br)c2)CC1", "INHIBITION": 14.4}
{"smiles": "CN(C)CCn1c([C@H]2CCCO2)cc2cccnc21", "INHIBITION": 56.8}
{"smiles": "CCc1cc(NCCCOC2CCN(C)CC2)ncn1", "INHIBITION": 25.5}
{"smiles": "CO[C@@H]1CN(c2ccccc2)S(=O)(=O)[C@@]12CCN(C(C)=O)C2", "INHIBITION": 34.3}
{"smiles": "Cc1cccc(N2CCN(CCC(=O)NCc3cnc(C)cn3)CC2)c1", "INHIBITION": 45.8}
{"smiles": "C=C(C)Cn1cc(C(N)=O)nc1C1CC1", "INHIBITION": -6.67}
{"smiles": "O=C1NC2(Cc3ccccc31)CN(CC1CCCC1)C2", "INHIBITION": 45.8}
{"smiles": "Fc1ccc(CN2CCCC2Cn2cncn2)c2ncccc12", "note": "(stereo unspecified)", "INHIBITION": 79.2}
{"smiles": "O=C(N[C@@H]1CN(Cc2ccco2)[C@@H]2CCCO[C@@H]21)c1cscn1", "INHIBITION": 8.6}
{"smiles": "Cc1cnc(-c2nc(C3CCN(Cc4ccccc4C)CC3)no2)cn1", "INHIBITION": 19.36}
{"smiles": "Cc1ccc(-c2nc(CC(=O)NCC(C)N3CCOCC3)cs2)o1", "note": "(stereo unspecified)", "INHIBITION": 67.5}
{"smiles": "CC(NC(=O)C1CCN(S(N)(=O)=O)CC1)c1cccc(OC(F)F)c1", "note": "(stereo unspecified)", "INHIBITION": 17}
{"smiles": "O=C(c1cscn1)N1C[C@H](OCc2cccnc2)[C@H]2COC[C@H]21", "INHIBITION": 3.58}
{"smiles": "Cc1cnn(C2CN(CC(=O)NCCc3ccsc3)C2)c1", "INHIBITION": 22.3}
{"smiles": "CS(=O)(=O)NCc1nnc2n1CCN(Cc1cccnc1)C2", "INHIBITION": 45.1}
{"smiles": "CNC(=O)Nc1cc(-c2ccccc2C)nn1CCO", "INHIBITION": -60}
{"smiles": "CCC1CCCCCN1C(=O)c1nnc2ccccc2c1N", "note": "(stereo unspecified)", "INHIBITION": 40.3}
{"smiles": "Cn1ncc(N2CCC(CNC3CC(C)(C)CC(C)(C)C3)C2)cc1=O", "note": "(stereo unspecified)", "INHIBITION": 72.3}
{"smiles": "O=C([C@H]1C[C@H]2OCC[C@H]2N(Cc2ccoc2)C1)N1CCCO1", "INHIBITION": 19.4}
{"smiles": "OC1(Cn2ccc3ncccc32)CCN(Cc2cccs2)CC1", "INHIBITION": 64.1}
{"smiles": "Fc1ccc2[nH]c(C3CCCN3CCc3ccccn3)nc2c1", "note": "(stereo unspecified)", "INHIBITION": 21.8}
{"smiles": "CCNc1cc2c(nn1)CCN(C(=O)c1cc3cc(C)ccc3o1)C2", "INHIBITION": 68.8}
{"smiles": "CC(C)n1cc(CN2CCCN(C(=O)C3(C)CCOCC3)CC2)cn1", "INHIBITION": 54.5}
{"smiles": "COc1cc(CNCCn2cc(C)cn2)c2c(c1)CC(C)O2", "note": "(stereo unspecified)", "INHIBITION": 75.2}
{"smiles": "CN(C)S(=O)(=O)N1CCN(C(=O)OC(C)(C)C)CC12CCCCC2", "INHIBITION": 27.5}
{"smiles": "O=C(CCNS(=O)(=O)c1ccccc1)N1CCOC(c2ccccc2)C1", "note": "(stereo unspecified)", "INHIBITION": -74.1}
{"smiles": "Cc1ccc(C(=O)NCC(O)c2cccc(F)c2)c(=O)[nH]1", "note": "(stereo unspecified)", "INHIBITION": 52.5}
{"smiles": "CN(Cc1cccnc1)CC1CC12CCN(c1nncs1)CC2", "note": "(stereo unspecified)", "INHIBITION": 16.9}
{"smiles": "O=C(CN(CC(O)c1ccc(F)cc1)C1CC1)NC1CCOCC1", "note": "(stereo unspecified)", "INHIBITION": 22.6}
{"smiles": "COc1ccccc1-c1ccc(C2CCCN(C(C)=O)C2)nc1", "note": "(stereo unspecified)", "INHIBITION": 19.4}
{"smiles": "O=C(COC[C@@]12CCC[C@@H]1CN(C1CCCC1)C2)N1CCCC1", "INHIBITION": 34.9}
{"smiles": "Cc1nn(CCO)c(C)c1-c1cc(C(C)(C)C)nc(N)c1C#N", "INHIBITION": -0.71}
{"smiles": "CNC(=O)CN(C)C(=O)c1ccc(-c2nc(C)cs2)cc1", "INHIBITION": 40.7}
{"smiles": "Cc1ccc(N2C[C@@H]3CN(C(=O)NC4CCCC4)C[C@]3(C(=O)O)C2)nn1", "INHIBITION": 56.6}
{"smiles": "Cc1cnn(CC2CN(Cc3nc4ccccc4o3)CCO2)c1", "note": "(stereo unspecified)", "INHIBITION": -61.4}
{"smiles": "CN(C)S(=O)(=O)N1CC[C@]2(C[C@@H](Oc3ncccc3F)CO2)C1", "INHIBITION": 10.1}
{"smiles": "Cc1cc(C(=O)N2CCC(CCC(=O)NCCN(C)C)CC2)ccc1O", "INHIBITION": -21.9}
{"smiles": "O=S(=O)(C1CC1)N1CC[C@@H](OCC2CC2)[C@@H]1Cc1ccncc1", "INHIBITION": 47.5}
{"smiles": "Cc1ccc2c(c1)C(NC(=O)N(C)C)CC21CCN(C)CC1", "note": "(stereo unspecified)", "INHIBITION": -24.1}
{"smiles": "CCN(c1ccc(C(=O)N2CCCC2c2cnn(C)c2)cn1)C(C)C", "note": "(stereo unspecified)", "INHIBITION": 48.4}
{"smiles": "CCOC(=O)NCCNC(=O)c1cc2ccccc2nc1N1CCCC1", "INHIBITION": -7.36}
{"smiles": "O=C(c1ccco1)N1CCC2(CCC(=O)N2Cc2ccccc2)CC1", "INHIBITION": 33.4}
{"smiles": "Cc1nn(C)c(Cl)c1S(=O)(=O)N(C)C", "INHIBITION": 12.3}
{"smiles": "Cc1cc(C(=O)N2CC[C@]3(C[C@@H](OCc4ccccn4)CO3)C2)c(C)o1", "INHIBITION": 43.9}
{"smiles": "Cc1nn(C(C)C)c2cn(CC(=O)NC3CCSCC3)nc12", "INHIBITION": -3.83}
{"smiles": "Cn1nnc2c(sc3nc(N4CCOCC4)c4c(c32)CCC4)c1=O", "INHIBITION": 13.8}
{"smiles": "CCc1nccn1-c1cncc(C2CCN(C(=O)COC)CC2)n1", "INHIBITION": -22.6}
{"smiles": "O=C(NCCc1ccn(-c2ccccc2)n1)N1CCSCC1", "INHIBITION": 62.9}
{"smiles": "Cc1cnn(CC2CN(Cc3nc4ccccc4n3C)CCO2)c1", "note": "(stereo unspecified)", "INHIBITION": -43.6}
{"smiles": "CCN(CCNC(=O)c1ccccc1OCCOC)C1CC1", "INHIBITION": 58.8}
{"smiles": "Fc1cccc(O[C@@H]2C[C@H]3CN(Cc4ccccn4)CCN3C2)c1", "INHIBITION": 85.4}
{"smiles": "CC1(C)CNC(=O)c2nc(CCN3CCC(C(N)=O)CC3)[nH]c2C1", "INHIBITION": 8.38}
{"smiles": "CCN(C(=O)COc1nc(C(C)(C)C)no1)C1CC1", "INHIBITION": -1.75}
{"smiles": "CSc1nnc(CC2CCN(C(=O)Cc3ccncc3)CC2)n1C", "INHIBITION": 64.7}
{"smiles": "Cc1cnn(C2CCCN(C(=O)CCc3c(C)noc3C)C2)c1", "note": "(stereo unspecified)", "INHIBITION": 16.8}
{"smiles": "O=C(CC1CC1)N1C[C@H]2CCN[C@H]2C1", "INHIBITION": 24.6}
{"smiles": "CN(CCc1ccccn1)C(=O)Cn1cc(-c2ccccc2)nn1", "INHIBITION": 6.23}
{"smiles": "C[C@@H]1C(=O)NC[C@H]2CN(Cc3ccsc3)C[C@H]21", "INHIBITION": 27.4}
{"smiles": "CS(=O)(=O)N1CCC(NC(=O)COc2ccc(Cl)c(Cl)c2)CC1", "INHIBITION": 27.4}
{"smiles": "Cc1cccnc1CN1CCCCC1c1ccn2ccnc2n1", "note": "(stereo unspecified)", "INHIBITION": 45.6}
{"smiles": "CCS(=O)(=O)N1CCC2(CCCN(Cc3cc(OC)ccc3F)C2)C1", "note": "(stereo unspecified)", "INHIBITION": -14}
{"smiles": "O=C(NCc1cccs1)[C@]12COC[C@H]1CN(c1ncccn1)C2", "INHIBITION": 2.41}
{"smiles": "O=C(c1cnccn1)N1CCCC2(CCN(Cc3ccsc3)C2)C1", "note": "(stereo unspecified)", "INHIBITION": -15.2}
{"smiles": "CS(=O)(=O)NCC1CCCN(C(=O)c2ccc(F)c(F)c2)C1", "note": "(stereo unspecified)", "INHIBITION": 53}
